From PubChem BioAssay (NCI)
Compounds without any hit were thinned out: in the full panel of roughly 83,000, 20% have a hit.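 Method: cells in 96-well plates; compound added at one concentration; 48 h incubation; percent growth measured; values under 10 scored active.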 Unmarked numbers belong to inactive results. Calls of active or inactive are those of the source.

How the values were obtained:
Experiment in all cases: NCI-60 one-dose screen, 48 h (100 = growth as untreated, 0 = no growth, -100 = all killed)
Settings in all cases: 10 µM unless noted
[1] = system: SK-MEL-2 melanoma
[2] = system: EKVX NSCLC
[3] = system: SN12C renal
[4] = system: UO-31 renal
[5] = system: TK-10 renal
[6] = system: ACHN renal
[7] = system: CAKI-1 renal
[8] = system: A498 renal
[9] = system: CCRF-CEM leukemia
[10] = system: MOLT-4 leukemia
[11] = system: RPMI-8226 leukemia
[12] = system: OVCAR-8 ovarian
[13] = system: OVCAR-5 ovarian
[14] = system: OVCAR-4 ovarian
[15] = system: SK-OV-3 ovarian
[16] = system: IGROV1 ovarian
[17] = system: OVCAR-3 ovarian
[18] = system: HS 578T breast
[19] = system: NCI/ADR-RES ovarian
[20] = system: SR leukemia

SMILES: N#CCCN=Nc1c(O)[nH]c2ccc(F)cc12
- growth [1]: 101%
- growth [2]: 90.9%
- growth [3]: 101%
- growth [4]: 80.6%
- growth [5]: 108%
- growth [6]: 103%
- growth [7]: 84.8%
- growth [8]: 75.8%
- growth [9]: 107%
- growth [10]: 103%
- growth [11]: 109%
- growth [12]: 107%
- growth [13]: 97.7%
- growth [14]: 90.4%
- growth [15]: 100%
- growth [16]: 101%
- growth [17]: 103%
- growth [18]: 97.9%
- growth [19]: 98.7%

SMILES: O=C1NC(=O)C(c2ccc(Cl)cc2Cl)N1 (centres undefined)
- growth [1]: 110%
- growth [2]: 113%
- growth [3]: 104%
- growth [4]: 73.2%
- growth [5]: 98.1%
- growth [6]: 110%
- growth [7]: 100%
- growth [8]: 96.6%
- growth [9]: 93.2%
- growth [10]: 94.3%
- growth [20]: 92.6%
- growth [11]: 109%
- growth [12]: 112%
- growth [14]: 113%
- growth [15]: 108%
- growth [16]: 114%
- growth [17]: 112%
- growth [18]: 102%
- growth [19]: 106%

SMILES: Cn1c(=O)c2c(nc3n(-c4ccc(Cl)cc4Cl)c(Sc4nc(-c5ccccc5)c(C#N)c(=O)[nH]4)cn23)n(C)c1=O
- growth [1]: 99%
- growth [2]: 59.5%
- growth [3]: 33%
- growth [4]: -1.67% (active)
- growth [5]: 5.58% (active)
- growth [6]: 14.2%
- growth [7]: 59.4%
- growth [8]: 33.5%
- growth [9]: 47.7%
- growth [10]: 75.8%
- growth [11]: 59.3%
- growth [12]: 34.2%
- growth [13]: 29.3%
- growth [14]: -33.1% (active)
- growth [15]: 39.7%
- growth [16]: 55.6%
- growth [17]: -15.5% (active)
- growth [18]: 11.5%
- growth [19]: 43.9%

SMILES: O=C(NCCN1CCOCC1)Nc1ccc(-c2cc3c(Nc4ccc(Oc5cccc(C(F)(F)F)c5)c(Cl)c4)ncnc3s2)cc1
- growth [1]: 32%
- growth [2]: 20.8%
- growth [3]: 42.9%
- growth [4]: -35.8% (active)
- growth [5]: 49.8%
- growth [6]: 11.8%
- growth [7]: 8.01% (active)
- growth [8]: 40.3%
- growth [9]: 3.33% (active)
- growth [10]: -4.36% (active)
- growth [11]: -14.8% (active)
- growth [12]: 41.1%
- growth [13]: 36.2%
- growth [14]: 39.2%
- growth [15]: 24.5%
- growth [16]: 28.3%
- growth [17]: 41.1%
- growth [18]: -3.09% (active)
- growth [19]: 77.2%

SMILES: CCCSc1ccc2nc(NC(=O)OC)[nH]c2c1
- growth [1]: 7.33% (active)
- growth [2]: 58.2%
- growth [3]: 41.5%
- growth [4]: 45.5%
- growth [5]: 39.7%
- growth [6]: 48.6%
- growth [7]: 55%
- growth [8]: -5.4% (active)
- growth [9]: 10.6%
- growth [10]: 23.6%
- growth [11]: 14.4%
- growth [12]: 17.1%
- growth [13]: 34.2%
- growth [14]: 48.9%
- growth [15]: 6.85% (active)
- growth [16]: 45.3%
- growth [17]: -32.1% (active)
- growth [18]: 21.2%
- growth [19]: -8.18% (active)

SMILES: Nc1nc2ncc(CCNc3ccc(C(=O)O)cc3)nc2c(=O)[nH]1
- growth [1]: 96.3%
- growth [2]: 120%
- growth [3]: 106%
- growth [4]: 86.6%
- growth [5]: 103%
- growth [6]: 110%
- growth [7]: 98.3%
- growth [8]: 120%
- growth [9]: 87.9%
- growth [10]: 75.5%
- growth [11]: 99.4%
- growth [12]: 108%
- growth [13]: 103%
- growth [14]: 127%
- growth [15]: 115%
- growth [16]: 113%
- growth [17]: 128%
- growth [18]: 117%
- growth [19]: 115%

SMILES: O=C1CC(=NCC(=O)n2c(-c3ccccc3)nc3ccccc32)NN1
- growth [1]: 98.7%
- growth [2]: 77.5%
- growth [3]: 99%
- growth [4]: 69.3%
- growth [5]: 155%
- growth [6]: 93.3%
- growth [7]: 75.9%
- growth [8]: 56.1%
- growth [9]: 107%
- growth [10]: 103%
- growth [11]: 104%
- growth [12]: 102%
- growth [13]: 99.9%
- growth [14]: 97.5%
- growth [15]: 84.8%
- growth [16]: 77.2%
- growth [17]: 103%
- growth [18]: 103%
- growth [19]: 99.5%

SMILES: Cc1ccc(-c2onc3c(=O)[nH]nc(-c4ccccc4)c23)cc1
- growth [1]: 25.6%
- growth [2]: 39%
- growth [3]: 37.4%
- growth [4]: 47.7%
- growth [5]: 55%
- growth [6]: 56.9%
- growth [7]: 33.9%
- growth [8]: 30%
- growth [9]: 20.5%
- growth [10]: 26%
- growth [11]: 17.9%
- growth [12]: 36.7%
- growth [13]: 62.3%
- growth [14]: 67.3%
- growth [15]: 14.9%
- growth [16]: 52.4%
- growth [17]: 7.2% (active)
- growth [18]: 16.7%
- growth [19]: 25.2%

SMILES: COc1cc(C=Nc2oc(-c3ccccc3)c(-c3ccccc3)c2C#N)cc(CN2CCCCC2)c1O
- growth [1]: 103%
- growth [2]: 95%
- growth [3]: 99.5%
- growth [4]: 73.6%
- growth [5]: 107%
- growth [6]: 99.6%
- growth [7]: 86.6%
- growth [8]: 72.3%
- growth [9]: 101%
- growth [10]: 86.8%
- growth [11]: 100%
- growth [12]: 105%
- growth [13]: 97%
- growth [14]: 91.6%
- growth [15]: 116%
- growth [16]: 99.6%
- growth [17]: 110%
- growth [18]: 95.9%
- growth [19]: 95.7%

SMILES: O=C(N/N=C/c1c[nH]c2ccccc12)c1cc(-c2ccccc2)on1
- growth [1]: 101%
- growth [2]: 87.9%
- growth [3]: 92.3%
- growth [4]: 60.7%
- growth [5]: 125%
- growth [6]: 87.6%
- growth [7]: 69.7%
- growth [8]: 78.6%
- growth [9]: 46.1%
- growth [10]: 69.5%
- growth [11]: 90%
- growth [12]: 102%
- growth [13]: 97.5%
- growth [14]: 85.6%
- growth [15]: 91%
- growth [16]: 87.2%
- growth [17]: 103%
- growth [18]: 94.4%
- growth [19]: 84.3%

SMILES: C#CC(F)(F)[C@]1(O)CC[C@H]2[C@@H]3CCC4=CC(=O)CCC4=C3[C@@H](c3ccc(C(C)=O)cc3)C[C@@]21C
- growth [1]: 99.4%
- growth [2]: -60.6% (active)
- growth [3]: 89.3%
- growth [4]: -75% (active)
- growth [5]: 114%
- growth [6]: 87.8%
- growth [7]: -31.9% (active)
- growth [8]: 79%
- growth [9]: -55.5% (active)
- growth [10]: 35.6%
- growth [11]: 2% (active)
- growth [12]: 90%
- growth [13]: 84.4%
- growth [14]: 76.2%
- growth [15]: 52.8%
- growth [16]: -34.3% (active)
- growth [17]: 9.4% (active)
- growth [18]: 76.5%
- growth [19]: 82.7%

SMILES: N#Cc1c(-c2ccc(Cl)cc2)nc(N=Nc2c(O)[nH]c3ccc(Cl)cc23)nc1N1CCOCC1
- growth [1]: 98.1%
- growth [2]: 86.1%
- growth [3]: 97%
- growth [4]: 67.5%
- growth [5]: 120%
- growth [6]: 94.6%
- growth [7]: 85.2%
- growth [8]: 73.2%
- growth [9]: 111%
- growth [10]: 110%
- growth [11]: 119%
- growth [12]: 100%
- growth [13]: 98.9%
- growth [14]: 99.8%
- growth [15]: 96.1%
- growth [16]: 92.5%
- growth [17]: 115%
- growth [18]: 94%
- growth [19]: 88.3%

SMILES: Fc1ccc2[nH]cc(SSc3c[nH]c4ccc(F)cc34)c2c1
- growth [1]: 62.8%
- growth [2]: 14.2%
- growth [3]: 65.1%
- growth [4]: 21.5%
- growth [5]: 84.6%
- growth [6]: 55.1%
- growth [7]: 32.6%
- growth [8]: 35%
- growth [9]: 15.9%
- growth [10]: 14%
- growth [11]: -14% (active)
- growth [12]: 40.5%
- growth [13]: 46.8%
- growth [14]: 46.6%
- growth [15]: 95.2%
- growth [16]: 77.8%
- growth [17]: 50.5%
- growth [18]: -29.2% (active)
- growth [19]: 17.4%

SMILES: COc1ccc(-c2nc3ccc(-c4nc5ccc(N6CCN(C)CC6)cc5[nH]4)cc3[nH]2)cc1OC
- growth [1]: 45%
- growth [2]: 85.4%
- growth [3]: 71.1%
- growth [4]: 99.4%
- growth [5]: 84.3%
- growth [6]: 100%
- growth [7]: 71.9%
- growth [8]: 76.6%
- growth [9]: 51.7%
- growth [10]: 61.1%
- growth [11]: 110%
- growth [12]: 55.8%
- growth [13]: 99.1%
- growth [14]: 68.4%
- growth [15]: 74.2%
- growth [16]: 79.6%
- growth [17]: 30.4%
- growth [18]: 72.2%
- growth [19]: 103%

SMILES: COc1ccc(-c2nc3ccc(-c4nc5ccc(N6CCN(c7ccncc7)CC6)cc5[nH]4)cc3[nH]2)cc1OC
- growth [1]: -17% (active)
- growth [2]: 69.2%
- growth [3]: 45.2%
- growth [4]: 97.5%
- growth [5]: 101%
- growth [6]: 91.9%
- growth [7]: 57.5%
- growth [8]: 61.4%
- growth [9]: 21.1%
- growth [10]: 18.1%
- growth [11]: 53.5%
- growth [12]: 34.6%
- growth [13]: 87.2%
- growth [14]: 26.5%
- growth [15]: 73.6%
- growth [16]: 65.2%
- growth [17]: 4.61% (active)
- growth [18]: 44.1%
- growth [19]: 96.9%

SMILES: CC[C@@H](C(=O)[C@@H](C)[C@@H](O)[C@H](C)[C@@H]1O[C@@H]([C@@H](CC)C(=O)O)CC[C@@H]1C)[C@H]1OC2(C=C[C@@H](O)[C@]3(CC[C@@](C)([C@H]4CC[C@](O)(CC)[C@H](C)O4)O3)O2)[C@H](C)C[C@@H]1C (some centres undefined)
- growth [1]: -55.1% (active)
- growth [2]: 34.3%
- growth [3]: 16.1%
- growth [4]: 20.4%
- growth [5]: 29.7%
- growth [6]: 33.4%
- growth [7]: 18.2%
- growth [8]: -79.2% (active)
- growth [9]: 0.899% (active)
- growth [10]: -8.95% (active)
- growth [11]: -36.1% (active)
- growth [12]: 31.9%
- growth [13]: 57.7%
- growth [14]: 35.8%
- growth [15]: 30.2%
- growth [16]: 40.2%
- growth [17]: 14.6%
- growth [18]: 30%
- growth [19]: 29.6%
